Compound activity: PubChem BioAssay, several laboratories
CYP2C19 activ: increases human CYP2C19 enzyme activity. recombinant CYP2C19, luciferin-H EGE luminescence; stronger effect = higher value; 0 = fully inhibited enzyme, 1 = untreated enzyme. activation factor at 5 µM. P33261. AID 1025. 96,000 tested, under 10 active;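 active means activation factor of at least 2 at 5 µM in the primary screen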
CYP2C9 inhib: human CYP2C9 inhibition. P11712. CYP2C9 Supersomes, luciferin-H conversion, luminescence. inhibition, % at 5 µM. 96,000 tested, 20% active. AID 777;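 active means blocking of liver enzyme CYP2C9 beyond about 50% at 5 µM, limit read from the data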
Target sequence (P11712 whole entry, looked up): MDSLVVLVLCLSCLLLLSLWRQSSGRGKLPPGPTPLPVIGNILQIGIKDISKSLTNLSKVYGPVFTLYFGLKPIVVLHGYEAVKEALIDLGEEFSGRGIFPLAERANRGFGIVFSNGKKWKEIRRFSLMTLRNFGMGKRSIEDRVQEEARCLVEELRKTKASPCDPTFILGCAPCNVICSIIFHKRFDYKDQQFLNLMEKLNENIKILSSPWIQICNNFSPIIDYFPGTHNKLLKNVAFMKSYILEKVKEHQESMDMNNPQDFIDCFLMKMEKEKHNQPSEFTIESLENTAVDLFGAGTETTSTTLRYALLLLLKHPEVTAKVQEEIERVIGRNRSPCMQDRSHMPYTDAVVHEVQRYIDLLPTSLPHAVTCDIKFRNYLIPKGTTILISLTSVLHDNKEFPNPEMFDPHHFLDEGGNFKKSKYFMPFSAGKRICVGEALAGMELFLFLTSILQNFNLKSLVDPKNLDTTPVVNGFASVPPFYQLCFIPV
Cav3 T inh: blocks human Cav3.2 T-type calcium channel; AID 449739; O95180; Cav3.2-expressing cells, Fluo-4 calcium fluorescence FDSS; stronger effect = lower value; 100,000 tested, 4% active; B-score at 10 µM;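 active means single-dose well whose peak fluorescence ratio is a statistical outlier from its plate by either plate-standardised score or position-corrected B-score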
CYP2C9 activ: increases human cytochrome P450 2C9 activity; P11712; 96,000 tested, 1.4% active; recombinant CYP2C9, luciferin-H conversion, luminescence; stronger effect = higher value; factor 1 = untreated enzyme, 0 = blocked; activation factor at 5 µM;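 active means activation factor of 2 or more for CYP2C9 at a 5 µM dose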
CYP2C19 inh: inhibitors of human CYP2C19; CYP2C19 Supersomes, luciferin-H EGE luminescence, 30 min; inhibition, % at 5 µM; 96,000 tested, 21% active;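 active means CYP2C19 inhibition above a set limit at 5 µM in the primary screen, cut at about 50% in these data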
Of the large screens only hits and unclear results are named; the others gave an inactive call. Compounds with a hit are over-represented: about 27% of the library has one in this group of screens.

Oc1ccc(-c2nc3ncccn3c2Nc2ccc3c(c2)OCCO3)cc1	CYP2C9 inhib 69.7
CC1CC2(CCCCC2)Nc2c1ccc1ccccc21 (stereo not given)	none (no result: CYP2C19 activ, CYP2C9 inhib, CYP2C9 activ, CYP2C19 inh)
Cc1cccc(N2C(=O)CC(N3CCC(c4nc5ccccc5[nH]4)CC3)C2=O)c1 (stereo not given)	none
COC(=O)CC1=C(C(=O)OC)C(c2ccncc2)C(C#N)=C(N)O1 (stereo not given)	CYP2C9 inhib 80, CYP2C19 inh 80
CC(=O)c1cc2c(cc1NC(=O)C1CC=CCC1C(=O)O)OCO2 (stereo not given)	CYP2C9 inhib 74.5
Cn1c(C(=O)N2CCN(c3nc4ccccc4s3)CC2)cc2sccc21	none
Cc1ccc(-c2cc(C(F)F)nc(N3CCC(C)CC3)n2)cc1	CYP2C9 inhib 55
COc1ccccc1-c1ccc(=O)n(CC(=O)NC(C)(C)C)n1	none
COc1ccc(C/C(O)=C(\C#N)c2nc3ccccc3s2)cc1	CYP2C9 inhib 68.4
Cc1ccc(C(=O)CN(C(=O)c2ccc(Cl)cc2)N2C(=O)c3ccccc3C2=O)cc1	none
CCOC(=O)Cn1nnnc1C(CC)N(Cc1cccs1)Cc1cc2ccc(OC)cc2[nH]c1=O (stereo not given)	CYP2C9 inhib 91, Cav3 T inh -3.7, CYP2C19 inh 96
c1ccc(C2(c3ccccc3)OCC(Cn3cncn3)O2)cc1 (stereo not given)	CYP2C9 inhib 51.9, CYP2C19 inh 66.4
N#CC1=C(N)NC(SCc2ccc(F)cc2)=C(C#N)C12CCCCC2	CYP2C9 inhib 100, CYP2C19 inh 100 (no result: Cav3 T inh)
Cc1cccc(-n2c(C)cc(/C=N/NC(=O)c3cccc([N+](=O)[O-])c3C)c2C)c1	Cav3 T inh -3.7
CCOC(=O)c1nnn(-c2nonc2N)c1CN1CCCCCC1	none
Cn1c(CO)cnc1SCc1ccc([N+](=O)[O-])cc1	CYP2C19 inh 65
COc1ccc2c(c1)c1ncnc(N3CCN(Cc4ccc5c(c4)OCO5)CC3)c1n2C	CYP2C9 inhib 82 (no result: Cav3 T inh)
Cc1ccc(S(=O)(=O)CC(=O)c2ccc(C)c([N+](=O)[O-])c2)cc1	CYP2C9 activ 2
C=CCn1c(SCC(=O)NCc2ccc3c(c2)OCO3)nc2scc(-c3ccccc3)c2c1=O	CYP2C9 inhib 54
Cc1cc(NC(=O)CSc2nc3cc(Cl)ccc3s2)no1	none
CCn1cc(/C=N/NS(=O)(=O)c2ccc(OC)cc2)c(C)n1	CYP2C9 inhib 69, CYP2C19 inh 87
O=C(O)c1ccc2c(c1)N(Cc1ccccc1F)C(=O)c1ccccc1S2=O (stereo not given)	none
Cc1cc(NC(=O)CNC(=O)C2CCCCC2)no1	none
N#CC1=C(SCC(=O)c2ccccc2)NC2=C(C(=O)CCC2)C1c1ccco1 (stereo not given)	CYP2C9 inhib 92, CYP2C19 inh 94 (no result: Cav3 T inh)
CCOc1ccc(OCC)c(S(=O)(=O)N2CCCCC2C)c1 (stereo not given)	CYP2C9 inhib 53, CYP2C19 inh 89
N#Cc1nc(Cc2cccc3ccccc23)oc1N1CCCCC1	none
CN1C(C(=O)NCc2ccco2)CC2Cn3c(nc4cc5ccccc5cc43)C21 (stereo not given)	none (no result: CYP2C19 activ, CYP2C9 inhib, CYP2C9 activ, CYP2C19 inh)
CCCn1c(=O)c2c(C(=O)OCC)cc(-c3ccco3)nc2n(CCC)c1=O	CYP2C9 inhib 61 (no result: Cav3 T inh)
Cc1ccc(-c2noc(CCC(=O)NCCc3ccccc3Cl)n2)cc1	none
COCCCNS(=O)(=O)c1ccc(OC)c(Cl)c1Cl	CYP2C9 activ 3.7, CYP2C19 inh 88.0
O=C(O)C1CCC(=O)N(C2CCCCC2)C1c1ccccc1 (stereo not given)	none (no result: CYP2C19 activ, CYP2C9 inhib, CYP2C9 activ, CYP2C19 inh)
Cc1cc(C(=O)CSc2nc3ccccc3[nH]2)c(C)n1C	CYP2C9 inhib 60, CYP2C19 inh 87
Cc1ccc(-c2noc(CSc3nnc(Cc4ccccc4)n3-c3ccc(Cl)cc3)n2)cc1	CYP2C9 inhib 84, Cav3 T inh -5.4, CYP2C19 inh 84
CN1/C(=C\C(=O)CN2C(=O)NC3(CCCCCC3)C2=O)C(C)(C)c2ccccc21	CYP2C9 inhib 79, Cav3 T inh -4.2, CYP2C19 inh 88
N#Cc1cc(C(=O)c2cc(Br)ccc2O)cn(C2CC2)c1=O	CYP2C19 inh 51
CC1(C)Cc2c(C#N)c(SCC(=O)c3ccccc3)nc(N3CCOCC3)c2CO1	CYP2C9 inhib 92, CYP2C19 inh 62 (no result: Cav3 T inh)
CCOC(=O)c1cnc(SCC(=O)Nc2sc(C)c(C)c2C#N)nc1N	CYP2C9 inhib 62
Cc1sc2ncnc(NCCN3CCOCC3)c2c1C	none
Cc1nn(Cc2ccccc2)c2sc(C(=O)N3CCN(Cc4ccc5c(c4)OCO5)CC3)cc12	CYP2C9 inhib 66.7, Cav3 T inh -4.3
COCc1cc(C)nc(SCC(=O)Nc2ccccc2C)c1C#N	CYP2C19 inh 94
CCOC(=O)c1c(-c2cccs2)csc1NC(=O)CN1CCOCC1	CYP2C9 inhib 73
COc1ccc(CNC(=O)CCCn2c(SCC#N)nc3cc4c(cc3c2=O)OCO4)cc1	CYP2C9 inhib 80, CYP2C19 inh 54
CCn1cnc2cc(NS(=O)(=O)c3ccc(C)cc3)ccc21	CYP2C9 inhib 84.0, CYP2C19 inh 88.7
N#Cc1nc(COc2ccc(Cl)cc2Cl)oc1N1CCOCC1	CYP2C19 inh 70
COC(=O)CNC(=O)CCCCC(=O)NCC(=O)OC	none
Cc1nnc(NC(=O)CCC(=O)N2CCN(CCc3ccccc3)CC2)s1	none (no result: Cav3 T inh)
CCOC(=O)C1C(=O)NC(C)C1c1ccccc1 (stereo not given)	none
Cc1cc(C)nc(SCC(=O)Nc2ccccc2[N+](=O)[O-])n1	none
CCn1c(C2CC(=O)N(c3cc(C)cc(C)c3)C2)nc2ccccc21 (stereo not given)	none
CCN(CC)CCCN(Cc1cc2cc3c(cc2[nH]c1=O)OCCO3)C(=O)Nc1ccc(F)cc1	none
CCC(C)C(NC(=O)c1ccccc1NC(=O)c1ccc(OC)cc1)C(=O)NCc1ccco1 (stereo not given)	CYP2C9 inhib 89, CYP2C19 inh 76
COc1cc(S(=O)(=O)NCCc2ccc3c(c2)OCO3)ccc1-n1cnnn1	CYP2C9 inhib 87.3, CYP2C19 inh 95.7
CCOC(=O)C1=C(C)NC2=C(C1c1ccc([N+](=O)[O-])cc1)S(=O)(=O)c1ccccc12 (stereo not given)	CYP2C9 inhib 62.1
O=C(CCc1ccccc1)Nc1ccccc1C(=O)NCc1ccco1	none (no result: CYP2C19 activ, CYP2C9 inhib, CYP2C9 activ, CYP2C19 inh)
Cc1cc2cc(CN(Cc3ccc4c(c3)OCO4)C(=O)c3cnccn3)c3nnnn3c2cc1C	CYP2C9 inhib 63.2, CYP2C19 inh 60.6
COc1ccccc1NC(=O)C1=C(C)NC2=C(C(=O)CCC2)C1c1ccc2c(c1)OCO2 (stereo not given)	CYP2C19 inh 63
COc1ccc(S(=O)(=O)NCC2CCC(C(=O)N3CCC4(CC3)OCCO4)CC2)cc1 (stereo not given)	none (no result: CYP2C19 activ, CYP2C9 inhib, CYP2C9 activ, CYP2C19 inh)
O=C(NC1CCCC1)c1ccc(CSc2nc3ccncc3n2Cc2ccc(F)cc2)cc1	none (no result: CYP2C19 activ, CYP2C9 inhib, CYP2C9 activ, CYP2C19 inh)
COC(=O)/C(C#N)=C1/C=Cc2ccccc2N1C	none (no result: CYP2C19 activ, CYP2C9 inhib, CYP2C9 activ, CYP2C19 inh)
Nc1nc(-c2cccnc2)nn1C(=O)c1ccco1	none (no result: Cav3 T inh)
C=CCn1c(SCC(=O)N2CCN(c3ccccc3)CC2)nnc1-c1ccco1	none
Cc1cc2n(n1)C(c1cccs1)Nc1ccccc1-2 (stereo not given)	none
COC(=O)c1ccccc1S(=O)(=O)N(CCCO)Cc1cc2c(C)ccc(C)c2[nH]c1=O	CYP2C9 inhib 84, CYP2C19 inh 54
